Vaccinia pol inh = inhibitors of vaccinia virus processive DNA synthesis (E9 polymerase); in vitro processive DNA synthesis, absorbance read-out; hits give low values; normalized absorbance, % (no concentration beside the values); 0.94% of 46,000 active; AID 493162; in the data active means normalized absorbance mostly below about 85%, no sharp cut-off; inactive means mostly above about 86%
Numbers without * were called inactive. The sample as a whole holds a higher share of hits than the screen did.

SMILES | Vaccinia pol inh
O=C(OCc1c(Cl)nc2sccn12)c1ccc(F)cc1Cl | 88
CN1CCN(C(=O)COc2cc(=O)n(C)c3ccccc23)CC1 | 85
O=C(CN1CCN(c2ccccc2)CC1)N1c2ccccc2Sc2ccccc21 | 116
C=CCn1c(C(C)NC(C)=O)nc2ccccc21 (configuration not stated) | 88
COc1ccc(-c2cc(C(N)=O)[nH]n2)c(F)c1 | 100
O=C(O)c1ccccc1-c1c2cc(Br)c(=O)cc-2oc2[c]([Hg])c(O)c(Br)cc12 | 18*
Cc1cc2c(C(C)C)c(O)c(O)c(C=O)c2c(O)c1-c1c(C)cc2c(C(C)C)c(O)c(O)c(C=O)c2c1O | 18*
Cc1nn(-c2ccccc2)c2sc(C(=O)O)cc12 | 98
COC(=O)[C@@]1(C)CCCC2(C)c3ccc(C(C)C)cc3CCC21 (some centres not stated) | 100
NC(=O)NC(=O)CC1Nc2ccccc2NC1=O (configuration not stated) | 99
Cn1c(=O)oc2cc(S(=O)(=O)NCCCN3CCN(c4cccc(Cl)c4)CC3)ccc21 | 102
O=C1CC(C(=O)Nc2nncs2)C(c2ccccc2)O1 (configuration not stated) | 100
CC1CCc2nc(SC3CC(=O)C4OCC3O4)nc(C(F)(F)F)c2C1 (configuration not stated) | 100
O=C(O)c1sccc1-n1cccc1 | 98
CN1C(=O)/C(=C/c2ccccc2Cl)Sc2ccc(C(=O)O)cc21 | 46*
O=C1c2cccc(O)c2C(=O)c2c(O)cccc21 | 100
COc1ccc(CNc2ccccn2)cc1OC | 99
N=C(N=C(N)N)N1N=CCC1c1ccccc1 (configuration not stated) | 105
C=C(C)C(=O)Oc1ccc(N2Cc3ccccc3C2=O)cc1 | 100
COc1cc(C(F)(F)F)nc2ccc(C)c(NC(=O)c3ccc(Cl)cc3)c12 | 107
O=C(O)c1ccccc1N(Cc1ccccc1)C(=O)c1cccs1 | 97
Oc1c(Cl)cc(Cl)cc1C(O)(C(F)(F)F)C(F)(F)F | 84*
O=S1(=O)CCC(N=Cc2ccc(-c3cccc(C(F)(F)F)c3)o2)C1 (configuration not stated) | 98
Cc1ccc(-n2c(=O)c3c(c4cc(C)ccc4n3C)n(CC(N)=O)c2=O)cc1 | 93
CN1CCN(c2ncnc3sc(-c4ccccc4)cc23)CC1 | 50*
SMILES | Vaccinia pol inh
Clc1cccc(-n2cc(-c3ccccc3)c3c(NCC4CCCO4)ncnc32)c1 (configuration not stated) | 102
Clc1ccc(C=NCc2ccc(-c3cccs3)s2)cc1 | 99
Nc1sc2c(c1C(=O)c1ccccc1)CCCC2 | 101
Nc1cc(Cl)ccc1NCc1ccccc1 | 101
O=C(Nc1nnc(SCC(=O)N2CCCc3ccccc32)s1)c1c(F)cccc1Cl | 102
CC(C)Cn1c2ccccc2c2nc3ccccc3nc21 | 99
N#CSCC(=O)c1cccs1 | 61*
O=C(O)CN1C(=O)c2cccc3cccc(c23)C1=O | 100
Cc1ccc(N)c(C(O)(C(F)(F)F)C(F)(F)F)c1 | 102
Cc1cc(Nc2ccc(O)cc2)c2ccccc2n1 | 84
CC1CCN(CCC(=O)Nc2ccccc2F)CC1 | 106
Cc1ccc(C)n1C(CC(=O)O)c1ccc(F)cc1 (configuration not stated) | 82
Cc1cc(C)nc(NC2=NCCN2)n1 | 48*
CSc1sc2ccccc2[n+]1C | 102
CCOC(=O)N1CCN(C(=O)c2cc(Nc3ccc(OC)cc3OC)nc3ccccc23)CC1 | 97
BrCc1ccc(-c2noc(-c3ccncc3)n2)cc1 | 21*
COC(=O)CSC1=C(C#N)C(=O)NC(c2ccccc2O)S1 (configuration not stated) | 91
C=C(C)CSc1nnc(SCc2cccc3ccccc23)s1 | 92
COc1ccc(-c2noc(-c3ccc(Cl)c(Cl)c3)n2)cc1 | 100
CCNC(=O)c1sc(C)nc1N | 101
NC(=NC(=O)c1ccc(Cl)cc1Cl)N1CCCC1 | 103
Clc1ccc2oc(-c3ccccc3)cc(=NCC3CCCO3)c2c1 (configuration not stated) | 59*
NNc1ccc(Cl)c(Cl)c1 | 85
Cc1ccc(O)c(C(CC(=O)NCC2(c3ccccc3)CCOCC2)c2ccccc2)c1 (configuration not stated) | 98
N#Cc1c(N)n(CCN)c2nc3ccccc3nc12 | 85*
SMILES | Vaccinia pol inh
COc1ccc(CCNC(=O)c2n[nH]c(=O)c3ccccc23)cc1OC | 103
O=C1C=CC(=O)c2c(O)cccc21 | 74*
CC1CCCN(CCCNC(=O)c2coc3nc4ccccc4nc23)C1 (configuration not stated) | 60*
CC(C(=O)O)N1C(=O)/C(=C/c2ccc(Cl)cc2)SC1=S (configuration not stated) | 100
O=C1c2cccc3cccc(c23)C(=O)N1NCCO | 80*
Cc1c(C(=O)/C(C#N)=C/N(C)C)sc2ccc(Cl)cc12 | 98
Cc1nc(C)c(C#N)c(-c2ccc(Cl)cc2)c1C#N | 106
O=C1c2ccccc2C(=O)N1c1nccs1 | 100
CCc1ccc(NC(=O)c2cnc3ccccn3c2=O)cc1 | 101
NC(=S)CN1CCCC1=O | 100
CN(C)CCOC(=O)c1ccc2[nH]c3c(c2c1)CSCC3 | 58*
CCc1nc2ccccc2c(C(=O)OCC(N)=O)c1C | 103
O=C(COC(=O)C(c1ccccc1)c1ccccc1)NC1CCCCC1 | 97
CCOC(=O)c1ccc(CN)cc1 | 98
O=C(Cn1cnc2c(oc3ccccc32)c1=O)Nc1ccccc1F | 98
O=C(Nc1nc(=S)ss1)c1ccc(Cl)cc1 | 102
Cc1ccccc1C1CC(=O)c2c(ccc3ccccc23)N1 (configuration not stated) | 99
COc1ccc2cc3cc(C(=O)NCCN(C)C)oc3nc2c1 | 40*
CCNc1nc2c(C)cccc2s1 | 104
COc1ccc(N=Cc2c(O)ccc3oc4c(c23)CCCC4)cc1 | 100
N/C(=N\c1nc2ccccc2s1)NC(=O)c1cccc(Cl)c1 | 99
Cc1ccc2oc(=O)c3cc(C(=O)N4CCN(c5ccc(F)cc5)CC4)sc3c2c1 | 101
CCCCN1CN=C(Nc2nc(C)c3ccccc3n2)NC1 | 96
Cc1nn(-c2ccccc2)c2sc(C(=O)NC(C)C)cc12 | 82
COc1ccc(C(=O)/C=C/Nc2ccc(S(=O)(=O)Nc3cnc4ccccc4n3)cc2)cc1 | 100
COc1cccc(C=Nc2cccc(C(=O)O)c2C)c1O | 94
N/C(=N\c1nc(=O)c2ccccc2s1)NC(=O)c1ccc(Cl)c(Cl)c1 | 100
CC(=C1C(=O)NC(=O)NC1=O)c1ccc(N)cc1 | 101
Nc1nc2ccccc2n1CCN1CCCCC1 | 100
N#CC1=C(SCc2ccccc2)SC(c2ccccc2O)NC1=O (configuration not stated) | 50*

Screening data (PubChem BioAssay)
